# Compounds with a hit are over-represented: about 3.5% of the library has one in this group of screens.
# TEAD-YAP block: TEAD-YAP interaction inhibition, primary screen, TEAD-YAP interaction inhibitor project, luminescence, HEK-TIYL cells; 640,000 tested, 1.4% active; inhibition, % at 9.12 µM; TEAD-Gal4/YAP UAS-luciferase luminescence; AID 1259422, 2018; in the data active means inhibition above about 32%;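 further: 0% = median of test compound wells and 100% = reference inhibitor wells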
# FBW7 act: FBW7 E3 ligase activators, primary screen, biochemical, AlphaScreen, human | F-box/WD repeat-containing protein 7 (Homo sapiens), Q969H0 | AID 1259310, 2017 | normalized activity (activation), % at 26.1 µM | AlphaScreen FBW7–phospho-cyclin E peptide binding, activator screen | 650,000 tested, 0.13% active; in the data active means normalized activity above about 1.9%;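 further: purified mutant Fbw7 with reduced substrate affinity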
# GPR151 activ: activators of human GPR151, primary screen, cell-based, PathHunter beta-arrestin, luminescence; G-protein coupled receptor 151 (Homo sapiens), Q8TDV0; PathHunter beta-arrestin GPR151 cells; activation, % at 11.2 µM; 650,000 tested, 1% active; AID 1508602, 2020; in the data active means activation above about 4.9%;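 further: 0% = median of compound wells and 100% = cells with positive control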
# Target sequence (Q8TDV0 whole entry, looked up): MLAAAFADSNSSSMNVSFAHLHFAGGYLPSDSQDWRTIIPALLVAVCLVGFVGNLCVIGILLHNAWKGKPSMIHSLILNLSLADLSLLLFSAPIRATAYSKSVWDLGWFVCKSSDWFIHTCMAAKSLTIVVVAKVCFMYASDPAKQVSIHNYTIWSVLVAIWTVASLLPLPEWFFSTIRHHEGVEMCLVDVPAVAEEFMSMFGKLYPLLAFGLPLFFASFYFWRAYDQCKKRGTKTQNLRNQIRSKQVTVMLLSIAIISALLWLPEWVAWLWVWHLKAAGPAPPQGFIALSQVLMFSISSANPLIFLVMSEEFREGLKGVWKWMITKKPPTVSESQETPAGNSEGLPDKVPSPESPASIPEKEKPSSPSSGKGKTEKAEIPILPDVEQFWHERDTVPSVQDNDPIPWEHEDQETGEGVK
# MITF primary: MITF inhibitors, primary screen, biochemical, AlphaScreen, human. Microphthalmia-associated transcription factor (Homo sapiens), O75030. 650,000 tested, 0.91% active. AID 1259374, 2018. inhibition, % at 2.6 µM. AlphaScreen MITF homodimerization, bead proximity signal; in the data active means inhibition above about 50%;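 further: 0% = vehicle wells with protein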
# GPR151 conf act: GPR151 activators, triplicate retest, confirmation, cell-based, PathHunter beta-arrestin, luminescence; activation, % at 11.2 µM; GPR151 PathHunter beta-arrestin cells, 90 min; % of EA-reagent control over plate median; 6,700 tested, under 10 active; shares compounds with GPR151 activ;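 active means mean percent activation across replicates above the confirmation screen cutoff of 4.91%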
# GPR119 counter: GPR119 activators in beta-arrestin cells, counter-screen for GPR151 activator project, cell-based, PathHunter beta-arrestin, luminescence, triplicate; shares compounds with GPR151 activ; 6,700 tested, 0.3% active; activation, % at 11.2 µM; 90 min; 0 = compound-well median, 100 = enzyme-acceptor control; AID 1508611, 2020;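 active means mean percent activation in the counterscreen above 29.09%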;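 further: counterscreen on off-target GPR119 to flag nonselective hits from the GPR151 activator screen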
# The depositor's hits bear a star; x = no result given; ! = not active in a repeat.
SMILES,TEAD-YAP block,FBW7 act,GPR151 activ,MITF primary,GPR151 conf act,GPR119 counter
Cc1ccc2nc(N3CCC(NCC(C)C)CC3)nc(C)c2c1,0,0,7.9*,-9,0,-4
O=C(/C=N/Nc1ccc([N+](=O)[O-])cc1[N+](=O)[O-])c1ccccc1,-5,0,0,9,x,x
COc1ccc(NCCC(=O)c2ccc([N+](=O)[O-])cc2)c(OC)c1,9,0,5.2*,3,-1,-10
CCOC(=O)C1=C(C)N=c2s/c(=C\c3ccccc3OCc3cccc(Cl)c3)c(=O)n2C1c1ccc(F)cc1 (stereo not given),-4,0,1,1,x,x
O=[N+]([O-])c1ccc(NCCOc2nonc2-c2ccccc2)cc1,8,0,0,5,x,x
CC(=O)Nc1cc2ccccc2oc1=O,-2,0,-1,26,x,x
CCOc1cc(CC(=O)N[C@@H](CC(C)C)c2ccccc2N2CCCCC2)ccc1C(=O)O,5,0,7.1*!,-4,0,12
COc1ccc(-c2c(C#N)c(N)n3c(nc4ccccc43)c2C#N)cc1OC,3,0,1,12,x,x
O=S(=O)(Cc1ccccc1)N1CCCC(N2CCOCC2)C1 (stereo not given),-10,0,20*,6,0,15
O=C(Cc1cn(-c2ccc(Nc3cnccn3)nn2)c2ccccc12)NCCOc1ccccc1,10,0,6.2*,7,-1,-6
COc1cc(OC)c(-n2c(C)cc(/C=C3/C(=N)N4OC(C)=CC4=NC3=O)c2C)cc1Cl,7,0,0,-3,x,x
COc1cc(/C=N/Nc2nc3c(c(=O)[nH]c(=O)n3C)n2CC(C)O)ccc1O (stereo not given),0,0,-2,7,x,x
CCC1Sc2cc(S(=O)(=O)CCC(=O)NCc3cccnc3)ccc2NC1=O (stereo not given),10,0,7.5*,0,0,4
COc1cc(Nc2nccn3c(-c4cccc5ccccc45)cnc23)cc(OC)c1OC,16,-1,3,-19,x,x
CCCCNCCCOc1cc(C)ccc1C,4,0,5.0*,2,0,1
CCC(C(=O)N1CCCCC1)n1ncn2c(cc3occc32)c1=O (stereo not given),-6,0,5.7*,6,0,6
COC(=O)COc1cc(C)cc2oc(=O)c(CC(=O)OC)c(C)c12,1,0,6.1*,10,0,11
COc1nc(-c2ccccc2Cl)nc2ccccc12,1,0,5.2*,5,1,-5
COc1ccc(CCNC(=O)N2CCN(Cc3nc4ccccc4[nH]3)CC2)cc1,8,-1,-1,9,x,x
CN1CCCC(n2nc(Cc3ccc(Cl)cc3)c3ccccc3c2=O)CC1 (stereo not given),3,0,5.4*!,-20,2,28
O=c1oc2ccc(Cl)cc2cc1-c1ccc([N+](=O)[O-])cc1[N+](=O)[O-],21,0,0,15,x,x
O=C(CSc1nnc(-c2ccco2)c(-c2ccco2)n1)Nc1cccc(C(=O)O)c1,1,0,1,26,x,x
CCOC(=O)C1CCN(c2c(NCCN3CCOCC3)c(=O)c2=O)CC1,1,0,6.3*,10,-1,-18
O=C(NC1CC1)C1CCC(=O)N1C1CCCCC1 (stereo not given),0,0,8.5*,12,-1,-8
COc1ccc(NC(=S)Nc2ccccn2)cc1,-71,0,0,-7,x,x
Clc1ccc(Nc2nc(NCCN3CCOCC3)nc(N3CCCC3)n2)cc1,-6,0,1,6,x,x
O=C(COc1ccc(Cl)cc1Cl)NCc1ccco1,-53,0,0,13,x,x
COCCO[C@H]1[C@H](NC(=O)C(C)C)c2ccccc2C12CCN(C(=O)CCC(C)C)CC2,4,0,5.2*,21,0,8
